# High-throughput results deposited in PubChem BioAssay by National Center for Advancing Translational Sciences (NCATS).
# Pf Dd2 inh – qHTS Primary assay for Inhibitors of Plasmodium falciparum Dd2 growth in vitro; 120,000 compounds, 4.3% hits; AID 1347417, 2020; Potency, µM (series often up to 28.9 µM), actives largely listed as inhibitors; P. falciparum Dd2 growth, SYBR Green, 72 h; active = well fitted inhibition curve with a large enough effect; also: nearly all actives have a fitted effect of over 65% in size
#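 Infected erythrocytes (Dd2, 0.3% parasitemia, 2.5% hematocrit final) are added to compound in RPMI-1640/Albumax II medium, grown 72 h at 37C in low oxygen, then lysed with saponin/Triton-X containing SYBR Green and read by fluorescence.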
# Hits are given with their value; - = inactive; [ ] = another dose, or the depositor's remark. Only a selection was taken, and hits are over-represented in it overall.
SMILES,Pf Dd2 inh
CN(Cc1cccnc1)C(=O)CCC[C@@H]1[C@H]2CCCN3CCC[C@@H](CN1Cc1cccnc1)[C@@H]23,-
Cc1c(CCNC(=O)c2ccc(C(C)(C)C)cc2)sc2nc(-c3ccc(F)cc3)nn12,11µM
CCCNC(=O)C(NC(=O)c1cccc(OC)c1)C1CCN(C(=O)c2cccc(OC)c2)CC1 (configuration not stated),-
CC(=O)N(C)Cc1cccn1C,-
O=C(NCc1ccccc1)c1ccccc1OC1CN(Cc2ccc(F)c(F)c2)C1,-
FC(F)(F)CN1C2CCC1CN(c1ccccn1)C2,-
CCCS(=O)(=O)c1nc(S(=O)(=O)c2ccc(C)cc2)c(NCC(C)C)s1,8.9µM
COCC(=O)N1CCC2(CC1)OC(=O)N(Cc1cccc(OC)c1)C2(C)c1cccnc1 (configuration not stated),-
O=C(Nc1cccc(Cl)c1)c1cnc2c(c1)N(Cc1ccccc1)CCC2,-
O=C(NC1CCN(c2ccc(F)cc2)C1=O)c1ccccc1C(F)(F)F (configuration not stated),-
CCc1noc([C@@H]2CC(F)(F)CN2C(=O)c2ncccn2)n1,-
Cc1c(F)cccc1NC(=O)N1CCC(OC2CCN(Cc3ccccc3)CC2)CC1,4.47µM
O=C(NC1CCN(c2cc(-c3cccs3)[nH]n2)C1)c1cc2ccccc2[nH]1 (configuration not stated),14µM
COC[C@@H]1CN(C(=O)c2ncccc2C)C[C@H]1c1ccncc1,-
CN(C)c1ccc(CN2CCC(c3nc4ncccc4[nH]3)C2)cc1 (configuration not stated),-
CCOC(=O)C1CCCN(S(=O)(=O)c2cc3c4c(c2)CC(=O)N4CCC3)C1 (configuration not stated),-
O=C(Nc1ccccc1)c1nc2c(o1)CCN(Cc1cccs1)CC2,-
CCN(CC)C(=O)c1sc2c(c1C)c(=O)n(-c1ccc(C)c(C)c1)c(=O)n2Cc1cc(=O)n2c(C)cccc2n1,-
COc1ccc(N2CCN(CCCNC(=O)c3cc(Nc4ccc(OC)cc4OC)nc4ccccc34)CC2)cc1,-
CN(C)C(=O)N1CCCC1c1nnc2n1CCNC2 (configuration not stated),-
CN(CC1CCOCC1)C(=O)NCc1ccc(F)cc1,-
Cc1ccc(S(=O)(=O)Nc2ccc(C)n(CC(=O)O)c2=O)cc1,-
O=C1CO[C@H]2CN(C3CCC3)C[C@H]2N1c1ccccc1,-
COc1ccc(-c2nn3c(=O)cc(CN4CCN(C(=O)COc5ccc(F)cc5)CC4)nc3s2)cc1,-
COc1ccc(-c2noc(N3CCC(C(=O)Nc4cccc(C)c4C)CC3)n2)cc1,-
SMILES,Pf Dd2 inh
CCCc1noc(-c2cn(C3CCN(C(=O)c4ccc(C#N)cc4)CC3)nn2)n1,13µM
Cc1cccc(CC(=O)N2CCc3c(nc4cc[nH]n4c3=O)C2)c1,-
CCCS(=O)(=O)N1CCCN(Cc2ccncc2)C(c2ccccc2)CC(=O)NCC1 (configuration not stated),14µM
Cc1ccc(-n2nc(C)c([C@H]3C=C[C@@H](O)C3)c2C)cc1Cl,-
CN1c2cccnc2CN(C(=O)Nc2cccc(F)c2)CC[C@H]1CO,-
COc1ccc(N2CCN(C(=O)c3cn(C)c4ccc(S(=O)(=O)N(C)C5CCCCC5)cc4c3=O)CC2)cc1,11µM
O=C(NCCN1CCOCC1)c1ccc(-c2ccc(N3CCCCCC3)nc2)cc1,-
O=C(COc1cccc(-c2nnc3n2CCCC3)c1)NCc1ccc(F)cc1,-
Cc1ccc(C(=O)N2CCc3nc(C(C)C)nc(-c4ccc(O)cc4)c3C2)cc1,-
Cc1cc(CN2C[C@@H](CO)[C@H](C(=O)NC3CC3)C2)n(C)n1,-
Cc1cc2[nH]c(=O)c(=O)[nH]c2cc1S(=O)(=O)N1CCN(c2cccc(C)c2C)CC1,7.9µM
Cn1ccnc1-c1ccc(N2CC[C@@]3(O)CCN(S(C)(=O)=O)C[C@H]3C2)nn1,-
O=C(c1ccncc1)N1CCCC(c2noc(COc3ccccc3)n2)C1 (configuration not stated),-
Cc1cc(C)cc(NC(=O)Cn2cc(C(=O)c3ccncc3)c(=O)c3cc(C)c(C)cc32)c1,-
O=C(c1ccccc1)N1CCN(CCc2ccccn2)CC1,-
COc1ccc(NC(=O)C2CCN(S(=O)(=O)c3cc(-c4noc(C)n4)ccc3C)CC2)cc1,6.31µM
CN(Cc1cc(-c2ccccc2)on1)C(=O)CN1C[C@@H]2CC[C@H](CC1=O)N2,-
CC(=O)Nc1ccc(S(=O)(=O)N[C@H]2C[C@@H](c3nc(-c4ccccc4)no3)N(C)C2)cc1,-
CCN1CCN(Cc2c(O)ccc3cc(-c4ccc(OC)cc4)c(=O)oc23)CC1,5.6µM
Cc1noc(C)c1-c1cc(-c2cccc(O)c2)cn2cncc12,11µM
COc1cccc(NC(=O)c2cnc3c(c2)N(Cc2ccccc2)CCC3)c1,-
Cc1nnc2ccc(NCc3ccc(F)cc3)nn12,-
CCOC(=O)c1ccc(N2C(=O)c3n[nH]c(-c4cccs4)c3C2c2cccc(O)c2)cc1 (configuration not stated),-
CN1[C@@H](CCC(=O)N2CCOCC2)CNC(=O)[C@@H]2[C@H]1CCN2Cc1cccs1,-
O=C(NCCc1ccc(Cl)cc1)c1nc(-c2ccc(Cl)cc2Cl)c2cnccn12,4.5µM
SMILES,Pf Dd2 inh
COCC1CN(C(C)=O)CC12CCN(Cc1ccc(Cl)cc1)CC2 (configuration not stated),-
Cc1ccc2oc3c(c(=O)c2c1)C(c1ccc(O)cc1)N(CCCN(C)C)C3=O (configuration not stated),-
CCc1nc2c(c(-c3ccc(OC)cc3)n1)CCN(C(=O)c1ccccc1OC)CC2,-
COc1cccc(CN2C(=O)OC3(CCN(Cc4ccc(F)cc4)CC3)C2(C)c2cccnc2)c1 (configuration not stated),0.79µM
CCOC(=O)N1CCc2c(sc3c2C(=O)NC(c2cc(OC)c(O)c(OC)c2)N3)C1 (configuration not stated),-
Cc1ccc(CSCC(=O)N2CCN(c3ccc(F)cc3)CC2)cc1,-
Cc1onc(-c2cnn(C)c2NCc2ccc(C#N)cc2)c1C(=O)NC1CCCCC1,-
CN(C)C1CCN(C(=O)C2(N(C)CCc3ccccc3)Cc3ccccc3C2)C1 (configuration not stated),5.01µM
COc1ccc(CC(=O)NC2CCCc3c2[nH]c2ccccc32)cc1OC (configuration not stated),-
CO[C@H]1[C@H](NC(=O)c2cc(C)nn2C)c2ccccc2C12CCNCC2,-
Cc1ncc2c(c1CNC(=O)Cc1ccsc1)CCN(C(=O)Cc1ccc(F)c(F)c1)C2,-
O=C1CCN(S(=O)(=O)c2ccccc2)CCCN(C(=O)C2CCOCC2)CCN1,-
O=C(c1ccc2c(c1)OCO2)N1CCN2C(=O)N(Cc3ccccc3)C[C@H]2C1,-
Cc1noc(C)c1-c1cc(-c2ccc(CO)cc2)cn2cncc12,-
Cc1sc2c(c1C)c(=O)n(-c1ccc(Cl)cc1)c(=O)n2Cc1cc(=O)n2ccccc2n1,-
CC(C)Oc1ccc(CNC(=O)C2Cn3cccc3C(=O)N2)cc1 (configuration not stated),-
Cc1ccc(CNC(=O)c2ccc3c(c2)CN(Cc2cccc(F)c2F)CCO3)cc1,-
CN1CCC2(C1)CN(CC1CCOCC1)c1ccc(C(=O)NCC(F)(F)F)cc12 (configuration not stated),-
CCOc1ccc(Nc2c3c(nc4nncn24)CCC3)cc1,-
Cc1cccc(OCCCCn2c(C3CC(=O)N(c4ccc(C)cc4C)C3)nc3ccccc32)c1 (configuration not stated),11µM
